Experimental data reported in PubChem BioAssay (NCATS).
Records with an inconclusive call do not appear. The source made the active and inactive calls. Unless noted, the call rests on the fitted dose curve; in most records, active means well fitted curve in the direction sought with a large enough effect; inconclusive means small, poorly fitted or top-dose-only effect, or another doubt; inactive means no such curve, though single readings can be large; an effect the other way counts as inactive or inconclusive.

How the values were obtained:
[1] = Nrf2 qHTS screen for inhibitors: Validation (AID 493153; active means well fitted inhibition curve with a large enough effect in the main read-out, with a control signal flat, not every such curve was filed as active); conditions: viability change: measured here: cytotoxicity max response
How it was run: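 Dose-response validation uses reporter A549 cells with firefly luciferase under an antioxidant response element. Compounds stay on cells 18-24 h at 37°C, and luminescence indicates Nrf2-driven transcription.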

[2] = qHTS for Inhibitors of Cell Surface uPA Generation: Validation Assay (AID 493164);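 further: RAW 264.7 macrophage cells exposed to compound for 18 h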
How it was run: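 RAW 264.7, 4000 cells/well, o/n plating; cpd 7-pt 1:5 dilution 2.45 nM–38.3 uM final; 18 h, 37 C/5% CO2; ATP-Lite, 5 s luminescence exposure.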

[3] = biological target: Galactokinase (Homo sapiens) (UniProt P51570); test: qHTS Validation Assay for Inhibitors of Human Galactokinase (GALK) (AID 493189)
How it was run: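 GALK (5 nM) with 35 uM ATP and 100 uM galactose in HEPES pH8.0, MgCl2, NaCl, DTT, BSA; 1 h at room temperature. Residual ATP read by Kinase-Glo Plus luminescence after 10 min.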

[4] = Validation screen for small molecules that induce DNA re-replication in SW480 colon adenocarcinoma cells (AID 504364)
How it was run: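 Cells are treated 48 hr with test compound, stained 40 min with Hoechst at 37 C, and scanned for nuclear fluorescence; compounds inducing re-replication increase nuclei with elevated intensity.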

[5] = biological target: Ubiquitin carboxyl-terminal hydrolase 1 (Homo sapiens) (UniProt O94782); test: Inhibitors of USP1/UAF1: Pilot qHTS (AID 504865);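 further: rhodamine fluorescence freed from ubiquitin-rhodamine substrate followed over time; top concentration of the series differs between compounds; nearly all actives have a fitted effect of over 35% in size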
How it was run: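 USP1/UAF1 complex (1nM) preincubated with compound 15 min at room temperature, then Ub-Rho substrate (150nM final) added. Fluorescence read kinetically at 480/540 nm, 6 reads every 60 seconds. Buffer: 50mM HEPES pH 7.8, 0.5mM EDTA, 0.1 mg/ml BSA, 1mM TCEP, 0.01% Tween-20.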

[6] = qHTS for Inhibitors of ATXN expression: Validation of Cytotoxic Assay (AID 588349);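 further: cells exposed to compound for 72 hr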
How it was run: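 HEK293, compound dose series, 72 hr / 37 degrees C; viability via CellTiter Glo (intracellular ATP).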

[7] = qHTS for Inhibitors of ATXN expression: Validation (AID 588378); further: series mostly up to about 57 µM; nearly all actives have a fitted effect of over 75% in size
How it was run: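 Luminescence from an ATXN2-FFLuc reporter in HEK293 cells served as read-out after 24 h compound treatment at 37 degrees C; CellTiter-Fluor fluorescence was recorded first to assess viability.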

[8] = biological target: Voltage-gated inwardly rectifying potassium channel KCNH2 (Homo sapiens) (UniProt Q12809); test: qHTS Assay for Small Molecule Inhibitors of the Human hERG Channel Activity (AID 588834);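 further: top concentration of the series differs between compounds; lower thallium flux fluorescence means stronger hERG block; nearly all actives have a fitted effect of over 50% in size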
How it was run: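 U2OS cells transduced with hERG via BacMam (MOI ~100), plated 2000/well, loaded with FluxOR thallium dye, compound ~10 min, then stimulation buffer; fluorescence decrease read kinetically; AC50 from Hill fits.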

[9] = biological target: Glutaminase kidney isoform, mitochondrial (Homo sapiens) (UniProt O94925); test: qHTS for Inhibitors of Glutaminase (GLS): LOPAC Validation (AID 624146);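 further: glutamate product detected by oxidase and peroxidase coupled Amplex red fluorescence gain; series mostly up to about 46 µM; nearly all actives have a fitted effect of over 60% in size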
How it was run: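 hKGA; 45 mM KH2PO4 pH 8.2 + 0.02% Tween-20; cpd via pin tool; 1 mM Gln soln; GluOx/HRP/Amplex Red; RT 30 min; fluor. t0 & final.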

[10] = qHTS of Trypanosoma Brucei Inhibitors: LOPAC Validation (AID 624147)
How it was run: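 TbPYK + substrate in 50 mM TEA pH 7.2, 100 mM KCl, 10 mM MgCl2, 0.05% BSA, 0.01% Tween-20; cpd pinned; ADP 130 uM final; 45 min RT; Kinase-Glo Plus 10 min; luminescence endpoint.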

[11] = biological target: Glucagon-like peptide 1 receptor (Homo sapiens) (UniProt P43220); test: qHTS of GLP-1 Receptor Agonists: LOPAC Validation (AID 624148);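 further: higher luminescence signal means agonism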
How it was run: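 HEK293 cells stably co-expressing a cAMP-responsive luciferase reporter and a hypersensitive GLP-1R were plated 12 h at 37 °C and exposed to compounds for 4-6 hr at 37 °C, 5% CO2. Luminescence was read 12 min after adding detection reagent.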

[12] = qHTS of Nrf2 Activators: LOPAC Validation (AID 624149)
How it was run: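 ARE reporter activation measured in AREc32 firefly luciferase cells after 24 hr compound exposure; Steady-Glo luminescence.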

[13] = HTS Assay for Allosteric Antagonists of the Human D2 Dopamine Receptor: Hit Validation in HTRF (AID 624455);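 further: stable D1 dopamine receptor cell line scored for blocking the D1 response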
How it was run: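 Signal from an HTRF read-out in D1-expressing stable cells gave hit activity as inhibition of the D1 response.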

[14] = biological target: Arylsulfatase A (Homo sapiens) (UniProt P15289); test: qHTS screen for enhancers of Arylsulfatase A (ASA1): LOPAC Validation Assay (AID 720538)
How it was run: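 SV40-transformed skin fibroblasts from an MLD patient (ASA-I179S) were treated with compounds for 48h at 37 degree C, then lysed with 0.5mM pNCS final substrate for 14h at room temperature; NaOH stop, fluorescence read (Ex=525 nm; Em=598 nm).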

[15] = qHTS for compounds that reverse cellular toxicity of Amyloid beta (A-beta) peptide in yeast: LOPAC Validation Assay (AID 720559)
How it was run: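 Yeast cells expressing toxic A-beta were combined with pinned compounds in growth medium and incubated 48 hr at 30 C. Growth was read as absorbance at 600 nm and normalized to DMSO and to an equimolar FeCl3/clioquinol positive control.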

[16] = qHTS for Activators of Parkin Expression: LOPAC Validation Assay (NLuc Reporter) (AID 720572)
How it was run: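 Neuronal line stably carrying a FLuc/NLuc coincidence reporter under the Parkin promoter, seeded 24 h, then dosed in 7-point series for 24 h at 37 C. NLuc luminescence read after FLuc; normalized to DMSO and positive control (100%).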

[17] = biological target: T1, Hexokinase-4 (Homo sapiens) + Glucokinase regulatory protein (Homo sapiens) (UniProt P35557+Q14397); test: qHTS assay for inhibitors of recombinant human GCK-GKRP interaction: Diaphorase-coupled assay (AID 743205)
How it was run: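 GST-GCK (10 nM) with FLAG-GKRP (10 nM), 5 mM glucose and 0.4 mM ATP in pH 7.6 Hepes; compounds preincubated 20 min with substrate. G6PDH/diaphorase coupling converts resazurin to resorufin, read kinetically (ex 525/em 590 nm) for 30 min.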

[18] = biological target: T1, Hexokinase-4 (Homo sapiens) + Glucokinase regulatory protein (Homo sapiens); test: qHTS assay for inhibitors of recombinant human GCK-GKRP interaction: ADP-Glo assay (AID 743206)
How it was run: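 GST-GCK and FLAG-GKRP (15 nM each in the dispensed mix, with 2 uM S6P) react with 0.4 mM ATP and 5 mM glucose (final) in Hepes pH 7.6 for 60 min at room temperature. ADP is measured by ADP-Glo luminescence.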

T1 sequence (P35557 whole entry, looked up): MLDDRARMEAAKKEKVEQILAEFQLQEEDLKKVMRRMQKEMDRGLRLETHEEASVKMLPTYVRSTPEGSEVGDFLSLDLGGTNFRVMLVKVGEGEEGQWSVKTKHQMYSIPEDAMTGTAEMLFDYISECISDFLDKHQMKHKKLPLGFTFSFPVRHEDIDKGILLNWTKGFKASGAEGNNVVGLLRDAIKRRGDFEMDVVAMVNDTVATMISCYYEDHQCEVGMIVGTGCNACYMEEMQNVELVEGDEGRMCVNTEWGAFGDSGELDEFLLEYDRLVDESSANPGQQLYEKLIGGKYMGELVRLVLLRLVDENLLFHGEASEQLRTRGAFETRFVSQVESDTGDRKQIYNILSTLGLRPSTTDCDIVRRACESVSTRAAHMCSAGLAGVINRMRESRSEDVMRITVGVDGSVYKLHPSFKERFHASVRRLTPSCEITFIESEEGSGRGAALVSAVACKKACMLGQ
T1 sequence (Q14397 whole entry, looked up): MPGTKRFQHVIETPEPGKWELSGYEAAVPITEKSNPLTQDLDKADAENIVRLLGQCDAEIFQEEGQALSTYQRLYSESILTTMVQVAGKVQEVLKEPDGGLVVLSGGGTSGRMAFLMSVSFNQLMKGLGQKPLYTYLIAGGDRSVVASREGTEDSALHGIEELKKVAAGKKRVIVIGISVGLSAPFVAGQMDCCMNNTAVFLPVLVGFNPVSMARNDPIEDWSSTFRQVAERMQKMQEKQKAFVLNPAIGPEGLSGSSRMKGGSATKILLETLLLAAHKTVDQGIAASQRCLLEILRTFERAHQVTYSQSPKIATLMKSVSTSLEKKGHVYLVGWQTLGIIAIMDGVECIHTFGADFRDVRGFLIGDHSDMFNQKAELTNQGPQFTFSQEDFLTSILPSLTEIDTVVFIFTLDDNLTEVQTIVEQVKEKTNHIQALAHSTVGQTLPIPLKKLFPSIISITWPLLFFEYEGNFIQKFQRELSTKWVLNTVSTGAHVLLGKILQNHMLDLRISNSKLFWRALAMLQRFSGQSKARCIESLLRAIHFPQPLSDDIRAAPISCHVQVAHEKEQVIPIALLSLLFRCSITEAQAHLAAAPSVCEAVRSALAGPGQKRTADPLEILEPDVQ
Chain of Voltage-gated inwardly rectifying potassium channel KCNH2 (Homo sapiens) (Q12809 whole entry, looked up): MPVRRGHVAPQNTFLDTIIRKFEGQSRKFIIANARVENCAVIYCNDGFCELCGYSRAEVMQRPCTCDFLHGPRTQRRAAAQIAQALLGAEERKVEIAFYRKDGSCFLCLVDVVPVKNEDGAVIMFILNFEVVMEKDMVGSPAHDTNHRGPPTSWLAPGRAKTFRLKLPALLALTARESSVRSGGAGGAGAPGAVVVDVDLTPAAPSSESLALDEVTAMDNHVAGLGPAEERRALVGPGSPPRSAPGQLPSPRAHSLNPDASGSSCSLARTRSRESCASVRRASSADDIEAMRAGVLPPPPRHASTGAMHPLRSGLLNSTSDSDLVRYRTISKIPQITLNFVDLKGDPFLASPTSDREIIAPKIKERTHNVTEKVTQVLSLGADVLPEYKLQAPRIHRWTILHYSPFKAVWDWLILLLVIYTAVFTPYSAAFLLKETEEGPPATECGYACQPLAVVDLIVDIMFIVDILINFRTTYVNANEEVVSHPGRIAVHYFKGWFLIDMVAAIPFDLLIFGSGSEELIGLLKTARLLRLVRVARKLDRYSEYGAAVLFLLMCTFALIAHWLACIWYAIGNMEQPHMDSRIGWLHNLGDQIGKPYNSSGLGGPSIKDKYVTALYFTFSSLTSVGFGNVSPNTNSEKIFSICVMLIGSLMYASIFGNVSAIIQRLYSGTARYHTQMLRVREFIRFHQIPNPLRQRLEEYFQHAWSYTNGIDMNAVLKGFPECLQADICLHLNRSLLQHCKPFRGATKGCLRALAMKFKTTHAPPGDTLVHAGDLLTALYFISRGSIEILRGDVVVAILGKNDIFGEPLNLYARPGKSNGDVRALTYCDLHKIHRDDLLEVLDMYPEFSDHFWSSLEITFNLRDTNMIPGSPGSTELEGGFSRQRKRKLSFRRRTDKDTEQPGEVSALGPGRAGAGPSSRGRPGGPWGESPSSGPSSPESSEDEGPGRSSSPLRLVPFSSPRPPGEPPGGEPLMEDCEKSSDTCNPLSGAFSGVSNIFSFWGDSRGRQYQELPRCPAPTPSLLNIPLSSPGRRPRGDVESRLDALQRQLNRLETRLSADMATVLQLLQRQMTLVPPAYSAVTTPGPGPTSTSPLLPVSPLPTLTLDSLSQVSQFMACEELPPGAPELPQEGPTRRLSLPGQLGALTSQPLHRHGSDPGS
Chain of Ubiquitin carboxyl-terminal hydrolase 1 (Homo sapiens) (O94782 whole entry, looked up): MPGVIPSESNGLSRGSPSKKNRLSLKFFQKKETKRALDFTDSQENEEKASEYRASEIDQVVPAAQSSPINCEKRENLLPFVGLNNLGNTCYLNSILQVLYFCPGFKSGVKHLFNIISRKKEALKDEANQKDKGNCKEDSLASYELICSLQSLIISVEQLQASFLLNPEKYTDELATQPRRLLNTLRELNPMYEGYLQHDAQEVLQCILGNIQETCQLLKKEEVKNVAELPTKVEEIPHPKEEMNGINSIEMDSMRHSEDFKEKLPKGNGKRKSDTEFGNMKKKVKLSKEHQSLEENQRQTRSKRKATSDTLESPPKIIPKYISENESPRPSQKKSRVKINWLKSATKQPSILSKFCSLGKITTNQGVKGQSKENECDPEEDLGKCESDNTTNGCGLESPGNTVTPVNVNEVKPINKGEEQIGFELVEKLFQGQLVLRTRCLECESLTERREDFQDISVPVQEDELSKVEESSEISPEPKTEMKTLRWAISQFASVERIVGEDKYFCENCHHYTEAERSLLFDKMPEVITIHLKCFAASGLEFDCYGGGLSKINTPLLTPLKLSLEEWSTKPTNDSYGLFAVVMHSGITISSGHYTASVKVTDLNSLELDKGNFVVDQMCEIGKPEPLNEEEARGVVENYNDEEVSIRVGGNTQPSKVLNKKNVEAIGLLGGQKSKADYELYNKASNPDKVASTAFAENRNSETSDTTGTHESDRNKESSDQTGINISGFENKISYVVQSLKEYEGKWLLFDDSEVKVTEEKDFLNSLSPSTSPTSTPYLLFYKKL
Chain of Glucagon-like peptide 1 receptor (Homo sapiens) (P43220 whole entry, looked up): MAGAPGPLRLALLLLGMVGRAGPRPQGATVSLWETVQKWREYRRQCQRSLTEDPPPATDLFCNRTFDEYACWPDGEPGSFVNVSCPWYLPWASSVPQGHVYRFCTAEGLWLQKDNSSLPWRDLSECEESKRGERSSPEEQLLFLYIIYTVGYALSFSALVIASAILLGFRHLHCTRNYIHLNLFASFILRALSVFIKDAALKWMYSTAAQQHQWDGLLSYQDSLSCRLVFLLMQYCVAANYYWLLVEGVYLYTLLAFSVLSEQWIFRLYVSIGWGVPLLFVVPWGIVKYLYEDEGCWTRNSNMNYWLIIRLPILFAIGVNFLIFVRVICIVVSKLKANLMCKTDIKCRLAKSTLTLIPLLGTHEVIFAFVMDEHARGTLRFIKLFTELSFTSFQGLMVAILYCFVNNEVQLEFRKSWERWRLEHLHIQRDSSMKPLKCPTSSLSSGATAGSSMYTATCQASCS
Chain of Glutaminase kidney isoform, mitochondrial (Homo sapiens) (O94925 whole entry, looked up, canonical isoform): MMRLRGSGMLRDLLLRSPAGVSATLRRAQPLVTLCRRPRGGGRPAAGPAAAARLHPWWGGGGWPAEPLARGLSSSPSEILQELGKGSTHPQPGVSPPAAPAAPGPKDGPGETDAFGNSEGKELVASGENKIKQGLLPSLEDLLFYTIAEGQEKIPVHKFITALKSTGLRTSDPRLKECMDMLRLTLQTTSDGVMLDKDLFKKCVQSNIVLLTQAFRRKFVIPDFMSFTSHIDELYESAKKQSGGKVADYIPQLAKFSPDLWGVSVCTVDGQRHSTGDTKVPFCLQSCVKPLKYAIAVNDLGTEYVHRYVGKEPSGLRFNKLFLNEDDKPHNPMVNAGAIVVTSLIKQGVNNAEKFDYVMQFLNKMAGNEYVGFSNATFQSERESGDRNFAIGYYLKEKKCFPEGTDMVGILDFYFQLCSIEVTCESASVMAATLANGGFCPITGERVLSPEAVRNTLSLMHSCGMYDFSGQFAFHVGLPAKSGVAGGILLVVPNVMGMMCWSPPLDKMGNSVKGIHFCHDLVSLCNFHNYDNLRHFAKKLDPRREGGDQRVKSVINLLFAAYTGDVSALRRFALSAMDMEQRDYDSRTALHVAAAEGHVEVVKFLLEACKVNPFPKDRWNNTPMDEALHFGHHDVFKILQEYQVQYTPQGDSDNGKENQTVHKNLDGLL
Chain of Galactokinase (Homo sapiens) (P51570 whole entry, looked up): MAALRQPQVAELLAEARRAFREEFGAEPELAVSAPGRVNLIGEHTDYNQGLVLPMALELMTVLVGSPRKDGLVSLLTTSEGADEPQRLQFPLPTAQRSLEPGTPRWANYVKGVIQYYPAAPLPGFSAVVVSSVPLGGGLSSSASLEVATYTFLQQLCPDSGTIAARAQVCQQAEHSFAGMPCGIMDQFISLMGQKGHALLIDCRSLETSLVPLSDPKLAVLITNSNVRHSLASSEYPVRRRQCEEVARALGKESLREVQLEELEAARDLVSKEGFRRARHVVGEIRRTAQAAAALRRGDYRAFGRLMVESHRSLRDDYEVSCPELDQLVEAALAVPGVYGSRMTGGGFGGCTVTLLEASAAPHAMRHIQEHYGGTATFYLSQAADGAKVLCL

Cc1cccc(/C=C/c2ccccc2)n1
-2.71%: viability change [1]
inactive: outcome [1] | outcome [2] | outcome [3] | outcome [4] | Potency [5] | Potency [6] | Potency [7] | Potency [8] | Potency [9] | outcome [10] | outcome [11] | outcome [12] | outcome [13] | Potency [14] | outcome [15] | outcome [16] | outcome [17] | outcome [18]
